Measurements as given in ChEMBL document CHEMBL3988442, “University of Dundee, Small-Polar-MMV Screening Library” (2021).
For some of these results: Measured potencies and affinities stand elsewhere.

Tests used:
Parameters in all cases: scale not given: direction of the effect not stated beside the values
[1] = biological target: Protein translocase subunit SecA (Escherichia coli (strain K12)) (UniProt P10408); test: Assay to Identify E. coli SecA ATPase Inhibitors; assay type: functional; conditions: 30 µM
[2] = biological target: T1, Ubiquitin-activating enzyme e1, putative (Leishmania donovani (strain BPK282A1)) (UniProt E9BSI1); test: Leishmania donovani Ubiquitin Activating Enzyme (LdE1); assay type: functional; conditions: 30 µM
T1 sequence (whole entry): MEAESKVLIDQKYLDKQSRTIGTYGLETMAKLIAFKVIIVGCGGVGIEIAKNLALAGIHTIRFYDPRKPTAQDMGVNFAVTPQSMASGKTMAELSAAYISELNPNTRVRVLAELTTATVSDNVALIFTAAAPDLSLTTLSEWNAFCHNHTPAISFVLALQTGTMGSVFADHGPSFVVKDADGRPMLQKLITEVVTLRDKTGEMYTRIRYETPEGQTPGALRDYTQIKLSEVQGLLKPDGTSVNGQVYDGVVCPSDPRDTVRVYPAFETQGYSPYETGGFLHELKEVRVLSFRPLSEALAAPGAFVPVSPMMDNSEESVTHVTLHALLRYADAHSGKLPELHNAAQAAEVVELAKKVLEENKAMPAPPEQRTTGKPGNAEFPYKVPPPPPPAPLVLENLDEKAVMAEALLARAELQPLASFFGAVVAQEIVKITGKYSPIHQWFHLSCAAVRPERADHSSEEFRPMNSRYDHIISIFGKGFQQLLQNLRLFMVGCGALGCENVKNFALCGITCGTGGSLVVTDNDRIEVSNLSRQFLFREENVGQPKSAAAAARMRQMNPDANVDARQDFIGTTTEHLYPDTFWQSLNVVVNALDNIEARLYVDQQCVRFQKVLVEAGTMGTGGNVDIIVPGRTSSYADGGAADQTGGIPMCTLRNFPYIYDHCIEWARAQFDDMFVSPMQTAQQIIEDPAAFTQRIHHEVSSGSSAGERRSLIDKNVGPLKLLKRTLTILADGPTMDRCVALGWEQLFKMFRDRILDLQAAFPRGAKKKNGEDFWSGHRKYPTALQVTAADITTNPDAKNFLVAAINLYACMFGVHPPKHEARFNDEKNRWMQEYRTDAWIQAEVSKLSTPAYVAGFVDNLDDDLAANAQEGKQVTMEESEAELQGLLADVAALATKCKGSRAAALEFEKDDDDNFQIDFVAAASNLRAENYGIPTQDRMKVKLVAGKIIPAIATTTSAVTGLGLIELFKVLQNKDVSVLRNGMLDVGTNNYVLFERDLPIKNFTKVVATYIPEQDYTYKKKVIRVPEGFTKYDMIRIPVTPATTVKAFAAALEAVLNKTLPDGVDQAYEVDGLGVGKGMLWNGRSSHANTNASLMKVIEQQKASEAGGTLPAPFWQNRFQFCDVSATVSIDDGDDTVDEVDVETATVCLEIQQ

[3] = biological target: AMP-activated protein kinase, AMPK (Homo sapiens) (UniProt P54646+O43741+P54619+Q9UGJ0+Q9Y478+Q13131+Q9UGI9); test: AMP-dependent Kinase enzyme assay. An in vitro enzyme assay that detects ADP turnover that is directly proportional to AMPK activity. This uses naive AMPK that is activated during the assay with MK-8722; assay type: functional; conditions: 30 µM
[4] = biological target: Sialic acid-binding Ig-like lectin 9 (Homo sapiens) (UniProt Q9Y336); test: Hs-Siglec9 ALPHAscreen SOP 20170721; conditions: 10 µM
Trypanosoma cruzi = test: Trypanosoma cruzi phosphomannomutase and mannose-1-phosphate guanylyltransferase assay; assay type: functional; conditions: 10 µM
[5] = biological target: T2, Arginase-2, mitochondrial (Homo sapiens) (UniProt P78540); test: in vitro enzyme assay to detect the production of urea directly proportional to the activity of Arginase II; assay type: functional; conditions: 33.3 µM; note: in the data most compounds retested in dose-response had high values
T2 sequence (whole entry): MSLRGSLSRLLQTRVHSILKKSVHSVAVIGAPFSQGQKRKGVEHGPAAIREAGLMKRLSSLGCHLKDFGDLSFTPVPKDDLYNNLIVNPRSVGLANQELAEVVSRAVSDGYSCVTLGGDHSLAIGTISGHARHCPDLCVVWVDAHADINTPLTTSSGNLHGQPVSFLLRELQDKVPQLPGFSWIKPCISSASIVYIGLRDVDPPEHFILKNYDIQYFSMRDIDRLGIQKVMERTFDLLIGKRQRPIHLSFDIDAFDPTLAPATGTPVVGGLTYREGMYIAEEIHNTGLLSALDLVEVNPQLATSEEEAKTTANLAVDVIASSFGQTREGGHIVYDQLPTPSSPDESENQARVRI

[6] = biological target: T3, Proteasome subunit beta (Trypanosoma cruzi) (UniProt O96673); test: Trypanosoma cruzi proteasome chymotrypsin-like activity (TcProtChymo) assay.; note: in the data most compounds retested in dose-response had high values; assay type: functional; conditions: 9.37 µM
T3 sequence (whole entry): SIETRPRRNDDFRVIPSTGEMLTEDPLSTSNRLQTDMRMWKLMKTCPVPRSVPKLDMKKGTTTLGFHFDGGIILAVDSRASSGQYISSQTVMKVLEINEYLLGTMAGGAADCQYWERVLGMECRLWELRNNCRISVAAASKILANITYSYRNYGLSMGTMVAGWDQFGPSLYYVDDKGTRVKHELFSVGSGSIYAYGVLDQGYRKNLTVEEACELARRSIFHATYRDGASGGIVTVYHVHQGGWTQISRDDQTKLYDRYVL

Homo sapiens = species on record: Homo sapiens; test: To identify inhibition of the IFN signalling (Jak-Stat) pathway via expression of an eGFP reporter gene under the control of an IFN-stimulated response element (ISRE) containing MxA promoter.; assay type: functional; conditions: 30 µM
[7] = biological target: T4, Tyrosyl-tRNA synthetase, putative (Trypanosoma cruzi (strain CL Brener)) (UniProt Q4DSP6); test: Trypanosoma cruzi tyrosyl tRNA synthetase (TcYRS) _High Tyrosine SOP; assay type: functional; conditions: 30 µM; note: in the data most compounds retested in dose-response had high values
T4 sequence (whole entry): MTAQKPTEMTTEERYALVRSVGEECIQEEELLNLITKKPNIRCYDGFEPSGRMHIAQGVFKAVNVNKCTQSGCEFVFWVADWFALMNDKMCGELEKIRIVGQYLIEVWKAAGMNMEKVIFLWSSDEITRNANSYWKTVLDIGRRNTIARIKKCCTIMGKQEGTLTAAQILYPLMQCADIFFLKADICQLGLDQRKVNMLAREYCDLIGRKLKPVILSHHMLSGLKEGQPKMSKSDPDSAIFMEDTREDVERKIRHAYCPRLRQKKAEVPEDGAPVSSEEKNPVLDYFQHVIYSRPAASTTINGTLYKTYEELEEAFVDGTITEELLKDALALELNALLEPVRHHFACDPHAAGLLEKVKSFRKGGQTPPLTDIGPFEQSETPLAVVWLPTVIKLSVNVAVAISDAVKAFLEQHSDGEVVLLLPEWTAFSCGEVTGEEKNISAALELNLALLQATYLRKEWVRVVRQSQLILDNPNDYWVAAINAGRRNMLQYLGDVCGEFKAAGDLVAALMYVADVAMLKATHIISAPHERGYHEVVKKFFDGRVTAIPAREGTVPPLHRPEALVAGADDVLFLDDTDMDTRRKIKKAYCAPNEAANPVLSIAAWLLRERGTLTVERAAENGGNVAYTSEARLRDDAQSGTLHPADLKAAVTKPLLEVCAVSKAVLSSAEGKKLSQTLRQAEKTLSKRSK

[8] = biological target: T4, Tyrosyl-tRNA synthetase, putative (Trypanosoma cruzi (strain CL Brener)); test: Trypanosoma cruzi tyrosyl tRNA synthetase (TcYRS) SOP; assay type: functional; conditions: 30 µM
[9] = biological target: Chromo domain-containing protein 1 (Saccharomyces cerevisiae (strain ATCC 204508 / S288c) (Baker's yeast)) (UniProt P32657); test: ScCHD-1 Enzyme Inhibition Assay; assay type: functional; conditions: 30 µM; note: in the data most compounds retested in dose-response had high values
Sequence of Chromo domain-containing protein 1 (Saccharomyces cerevisiae (strain ATCC 204508 / S288c) (Baker's yeast)) (P32657 whole entry, the tested form may be a part): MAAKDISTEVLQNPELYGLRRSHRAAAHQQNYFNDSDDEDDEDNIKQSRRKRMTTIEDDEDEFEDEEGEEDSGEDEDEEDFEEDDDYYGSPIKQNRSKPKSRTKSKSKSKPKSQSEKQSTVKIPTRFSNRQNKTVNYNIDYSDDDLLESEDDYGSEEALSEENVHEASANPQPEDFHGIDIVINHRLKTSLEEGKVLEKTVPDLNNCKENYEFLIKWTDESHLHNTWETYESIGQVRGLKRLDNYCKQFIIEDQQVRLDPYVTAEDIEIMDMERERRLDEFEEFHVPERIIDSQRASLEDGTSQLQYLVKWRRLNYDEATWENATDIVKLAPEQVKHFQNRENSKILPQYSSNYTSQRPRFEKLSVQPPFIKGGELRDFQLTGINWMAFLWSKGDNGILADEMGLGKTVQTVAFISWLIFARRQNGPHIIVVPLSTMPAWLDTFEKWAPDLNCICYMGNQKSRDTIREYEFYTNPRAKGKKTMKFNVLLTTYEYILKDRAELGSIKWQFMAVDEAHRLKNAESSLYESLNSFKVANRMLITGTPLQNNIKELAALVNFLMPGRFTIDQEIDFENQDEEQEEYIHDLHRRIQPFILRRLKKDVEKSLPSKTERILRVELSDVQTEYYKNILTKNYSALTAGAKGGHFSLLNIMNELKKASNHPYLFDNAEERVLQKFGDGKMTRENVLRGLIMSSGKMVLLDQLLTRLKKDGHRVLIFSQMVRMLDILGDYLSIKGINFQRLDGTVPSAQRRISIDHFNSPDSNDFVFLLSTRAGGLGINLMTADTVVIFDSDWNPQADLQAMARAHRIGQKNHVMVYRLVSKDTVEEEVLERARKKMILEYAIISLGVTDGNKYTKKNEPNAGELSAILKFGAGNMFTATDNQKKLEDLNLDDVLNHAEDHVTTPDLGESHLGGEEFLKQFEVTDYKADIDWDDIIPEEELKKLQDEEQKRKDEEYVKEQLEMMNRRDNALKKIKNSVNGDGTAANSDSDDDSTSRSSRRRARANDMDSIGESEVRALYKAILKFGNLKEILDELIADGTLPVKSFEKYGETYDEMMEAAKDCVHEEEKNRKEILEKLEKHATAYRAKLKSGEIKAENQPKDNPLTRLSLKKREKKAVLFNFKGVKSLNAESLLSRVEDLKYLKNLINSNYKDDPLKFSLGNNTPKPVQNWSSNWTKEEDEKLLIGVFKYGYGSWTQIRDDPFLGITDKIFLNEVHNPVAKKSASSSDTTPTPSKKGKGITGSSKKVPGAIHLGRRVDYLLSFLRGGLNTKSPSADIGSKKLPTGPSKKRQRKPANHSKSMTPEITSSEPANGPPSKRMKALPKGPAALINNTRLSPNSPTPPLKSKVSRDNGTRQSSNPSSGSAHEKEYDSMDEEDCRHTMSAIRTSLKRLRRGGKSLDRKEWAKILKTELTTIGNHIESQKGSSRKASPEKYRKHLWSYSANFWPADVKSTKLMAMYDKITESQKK

Sequence of Protein translocase subunit SecA (Escherichia coli (strain K12)) (P10408 whole entry): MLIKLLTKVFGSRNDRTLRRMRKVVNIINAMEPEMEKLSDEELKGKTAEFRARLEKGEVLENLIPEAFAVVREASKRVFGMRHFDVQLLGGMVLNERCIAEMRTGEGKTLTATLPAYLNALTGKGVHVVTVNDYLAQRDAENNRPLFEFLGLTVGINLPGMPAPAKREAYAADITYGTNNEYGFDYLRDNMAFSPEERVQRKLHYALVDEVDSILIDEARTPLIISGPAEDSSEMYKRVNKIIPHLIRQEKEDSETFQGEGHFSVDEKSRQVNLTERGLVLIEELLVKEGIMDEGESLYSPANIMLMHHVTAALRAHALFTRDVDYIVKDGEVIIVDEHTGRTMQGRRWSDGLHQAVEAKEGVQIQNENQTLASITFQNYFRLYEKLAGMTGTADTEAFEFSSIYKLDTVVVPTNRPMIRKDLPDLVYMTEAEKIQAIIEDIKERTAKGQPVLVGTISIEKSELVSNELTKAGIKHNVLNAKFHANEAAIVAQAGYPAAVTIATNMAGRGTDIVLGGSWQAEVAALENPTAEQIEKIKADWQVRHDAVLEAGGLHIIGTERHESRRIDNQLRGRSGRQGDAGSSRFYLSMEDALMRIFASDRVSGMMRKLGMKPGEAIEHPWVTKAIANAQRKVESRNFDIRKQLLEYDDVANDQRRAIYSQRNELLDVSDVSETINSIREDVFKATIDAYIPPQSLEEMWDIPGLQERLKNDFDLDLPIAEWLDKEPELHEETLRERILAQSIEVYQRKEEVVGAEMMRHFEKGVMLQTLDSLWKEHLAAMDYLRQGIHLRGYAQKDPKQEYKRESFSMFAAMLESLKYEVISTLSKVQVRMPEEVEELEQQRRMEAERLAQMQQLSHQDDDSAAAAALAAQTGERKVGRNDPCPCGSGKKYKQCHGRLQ
Sequence of Sialic acid-binding Ig-like lectin 9 (Homo sapiens) (Q9Y336 whole entry): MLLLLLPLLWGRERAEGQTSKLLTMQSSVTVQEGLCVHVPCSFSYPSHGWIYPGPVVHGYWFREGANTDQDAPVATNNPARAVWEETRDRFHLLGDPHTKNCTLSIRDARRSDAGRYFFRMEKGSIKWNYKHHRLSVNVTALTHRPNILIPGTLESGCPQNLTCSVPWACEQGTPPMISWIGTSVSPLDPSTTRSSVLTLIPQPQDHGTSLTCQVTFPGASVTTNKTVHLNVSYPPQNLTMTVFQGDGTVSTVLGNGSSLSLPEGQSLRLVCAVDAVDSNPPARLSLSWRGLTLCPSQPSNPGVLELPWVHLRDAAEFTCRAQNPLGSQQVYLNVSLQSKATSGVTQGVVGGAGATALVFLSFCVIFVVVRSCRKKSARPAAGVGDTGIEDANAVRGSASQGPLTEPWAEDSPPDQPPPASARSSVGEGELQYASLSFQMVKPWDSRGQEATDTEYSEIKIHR

Row | Structure (SMILES) | Percent Effect [1] [%] | Percent Effect [2] [%] | Percent Effect [3] [%] | Percent Effect [4] [%] | Percent Effect (Trypanosoma cruzi) [%] | Percent Effect [5] [%] | Percent Effect [6] [%] | Percent Effect (Homo sapiens) [%] | Percent Effect [7] [%] | Percent Effect [8] [%] | Percent Effect [9] [%]
1 | Cc1cc(C)n(-c2cncc(N3CCN(C(=O)C(C)(C)C)CC3)n2)n1 | -5.22 | 5.41 | 10.4 | -2.19 | -3.71 | -0.833 | 13.3 | 10.5 | 3.96 | 1.22 | -3.42
2 | Cc1noc(C)c1CN1CCN(Cc2nccn2C)C(C)C1 (stereo unspecified) | 0.213 | 10.1 | -9.19 | 2.86 | -10.1 | 5.7 | 5.65 | 18.5 | -0.493 | 11.4 | -5.78
3 | CC(=O)N1CCOCC2(CCN(Cc3ccc(C)s3)CC2)C1 | -3.46 | 10.7 | -5.5 | -0.245 | 6.37 | -51.8 | 2.91 | -1.39 | 4.17 | 5 | -7.22
4 | O=C(C1=CCCC1)N1CCC[C@]2(C[C@@H](OCc3ccncc3)CO2)C1 | 1.57 | 10.7 | 4.23 | 8.61 | -1.93 | -19.2 | 7.69 | -6.85 | 5.21 | 22.5 | -9.61
5 | Cc1cnc(C(=O)N2CCc3ncnc(C)c3CC2)cn1 | -2.65 | 0 | -0.0548 | 5.51 | -1.39 | -2.79 | 15.8 | 19.6 | 2.08 | 11.1 | -2.02
6 | c1ccc2oc(N3CCCCC3Cn3cncn3)nc2c1 (stereo unspecified) | -9.23 | 18.9 | -13.5 | 28.6 | 11.4 | -2.4 | 2.69 | 1.84 | 7.92 | 25.6 | -5.86
7 | CNC(=O)C1(c2cnccn2)CCCN1C(=O)c1ccn(C)n1 (stereo unspecified) | -5.86 | 6.76 | 3.23 | -2.02 | 0.593 | -1.16 | 1.4 | 7.86 | 4.3 | 74 | -22
8 | Cc1cn2c(n1)CCC(NC(=O)c1nc(C)ncc1Cl)C2 (stereo unspecified) | -5.44 | 7.79 | 5.82 | 3.39 | 4.41 | 1.05 | 8.49 | -7.16 | 4.76 | 18.8 | -23.3
9 | O=C1CCCCN1c1cccc(CNC2CCCC2)c1 | -1.28 | 0 | 5.47 | 3.26 | 2.06 | 2.74 | 8.49 | -9.59 | 2.86 | 7.06 | -7.72
10 | CCn1cnnc1C1CCN(C(=O)c2ccc3cc[nH]c3c2)CC1 | -5.68 | 7.89 | 11.4 | 8.5 | -3.21 | 3.55 | 11 | -5.37 | -2.13 | 7.79 | -4.05
11 | Cc1nnc(CCNC2CCN(c3ncnc4c(C)csc34)CC2)s1 | -3.21 | 7.79 | 3.06 | 11 | 7.77 | -2.76 | 12.8 | 40.2 | 8.6 | 16.1 | -8.66
